Compounds without any hit were thinned out: in the full panel of roughly 83,000, 20% have a hit.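 Assay: single dose, 48 h. Readout: percent growth (0 = no net growth; negative = cell death). Active: <10.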 A number with no mark means an inactive call. Activity calls are given as the source filed them.
Assays:
Experiment in all cases: NCI-60 one-dose screen, 48 h (100 = growth as untreated, 0 = no growth, -100 = all killed)
NCI-H23 lung = conditions: 10 µM unless noted
NCI-H226 lung = conditions: 10 µM unless noted
NCI-H322M lung = conditions: 10 µM unless noted
HOP-62 NSCLC = conditions: 10 µM unless noted
NCI-H460 lung = conditions: 10 µM unless noted
HOP-92 NSCLC = conditions: 10 µM unless noted
NCI-H522 lung = conditions: 10 µM unless noted
A549/ATCC NSCLC = conditions: 10 µM unless noted
786-0 renal = conditions: 10 µM unless noted
COLO 205 colon = conditions: 10 µM unless noted
DU-145 prostate = conditions: 10 µM unless noted
K-562 leukemia = conditions: 10 µM unless noted
MALME-3M melanoma = conditions: 10 µM unless noted
MDA-MB-231 breast = conditions: 10 µM unless noted
RXF 393 renal = conditions: 10 µM unless noted
SF-268 CNS = conditions: 10 µM unless noted
SF-295 CNS = conditions: 10 µM unless noted
SF-539 CNS = conditions: 10 µM unless noted
UACC-257 melanoma = conditions: 10 µM
M14 melanoma = conditions: 10 µM unless noted

Row | Compound | growth (NCI-H23 lung) | growth (NCI-H226 lung) | growth (NCI-H322M lung) | growth (HOP-62 NSCLC) | growth (NCI-H460 lung) | growth (HOP-92 NSCLC) | growth (NCI-H522 lung) | growth (A549/ATCC NSCLC) | growth (786-0 renal) | growth (COLO 205 colon) | growth (DU-145 prostate) | growth (K-562 leukemia) | growth (MALME-3M melanoma) | growth (MDA-MB-231 breast) | growth (RXF 393 renal) | growth (SF-268 CNS) | growth (SF-295 CNS) | growth (SF-539 CNS) | growth (UACC-257 melanoma) | growth (M14 melanoma)
1 | COC1=CC(c2ccc[nH]2)=N/C1=C\c1[nH]c(C)c(C(=O)CCC(=O)Oc2ccc3c(c2)CCC2C3CC[C@]3(C)[C@@H](O)CC[C@@H]23)c1C (stereo not given in full) | 18.4% | 15.5% | 42.7% | 12.4% | 1.58% (active) | -45.2% (active) | -58.9% (active) | -10.9% (active) | -46.3% (active) | 31.5% | 0.722% (active) | -18% (active) | 9.7% (active) | -64.2% (active) | -6.4% (active) | 3.8% (active) | 20.3% | -18.9% (active) | 82.4% | -50.8% (active)
2 | COc1ccc(NC(=O)CSc2nc3ccccc3c(=O)n2-c2ccccc2C(F)(F)F)c(OC)c1OC | 102% | 102% | 116% | 78% | 99.4% | 77.3% | 112% | 98.3% | 101% | 102% | 105% | 94.5% | 106% | 89% | 108% | 100% | 94.2% | 94.7% | 100% | 97.5%
3 | NC(CC(N)C(=O)O)C(=O)O (stereo not given) | 107% | 103% | 103% | 117% | 108% | 115% | 79.7% | 99.4% | 105% | 115% | 115% | 91.8% | 104% | 103% | 89.6% | 109% | 101% | 97.9% | 95.2% | 104%
4 | COc1ccc(S(=O)(=O)N2CCN(c3cc4c(cc3F)c(=O)c(C(=O)O)cn4C3CC3)CC2)c(OC)c1 | 97% | 89% | 91.6% | 86.6% | 99% | 90.2% | 91.4% | 93.6% | 91.5% | 105% | 98.3% | 89.1% | 98% | 101% | 102% | 81.8% | 91.4% | 88.8% | 100% | 92.5%
5 | COc1ccc(C(=O)/C=C/c2cccc([N+](=O)[O-])c2)c(OC)c1 | 32.6% | 49.2% | 66% | 26.1% | 1.68% (active) | 67.5% | 7.28% (active) | 27.6% | -7.25% (active) | 60.2% | 25.3% | 8.25% (active) | 70.5% | 34.7% | -33.8% (active) | 25% | 35.5% | 8.09% (active) | 66.4% | 30.6%
6 | Cc1nc(Nc2cccnc2)sc1C(=O)/C=C/c1ccc(F)cc1 | 82.3% | 55.7% | 47.9% | 30.4% | 59.8% | 88.6% | 52% | 25.2% | 13.8% | 56.4% | 9.5% (active) | 11.4% | 88.1% | 89.2% | 18.1% | 42.1% | 42.4% | 18.2% | 73.5% | 25.5%
7 | COc1ccc(/C=C/C(=O)c2cc(OC)c(OC)c(OC)c2)cc1OCc1cn(Cc2ccc(F)cc2)nn1 | 103% | 76.8% | 33.6% | 4.52% (active) | 95.8% | 55.9% | 26.4% | 29.7% | 49.3% | 66.4% | 59.3% | 7.36% (active) | 92.1% | 81.8% | 72.2% | 79.3% | 68.4% | 6.59% (active) | 98.3% | 87.7%
8 | O=C1c2ccccc2C(=O)c2c(N=Nc3sc(=O)[nH]c3S)cccc21 | 96.3% | 110% | 99% | 99.3% | 95.9% | 92.9% | 83.1% | 98.1% | 107% | 98.9% | 103% | 78.5% | 93.3% | 97.1% | 115% | 97.3% | 97.2% | 107% | 88.5% | 96.2%
9 | O=C1N=C(c2c(-c3[nH]c(=O)c4ccc(Br)cc4c3O)c(O)c3ccccc3c2O)C(=O)c2cc(Br)ccc21 | -43% (active) | -30.4% (active) | -3.29% (active) | -52.9% (active) | -80.9% (active) | -13.2% (active) | -31.4% (active) | -32.2% (active) | -63.2% (active) | 73.1% | -38.2% (active) | 14.3% | -74.3% (active) | -8.73% (active) | -76.1% (active) | -41.4% (active) | 17.2% | -57.7% (active) | -51.6% (active) | -31.9% (active)
10 | COc1cc(/C=C2\C=C(c3ccc(F)cc3)N(Cc3ccccc3)C2=O)cc(OC)c1OC | 62.6% | 56.7% | 61.4% | 108% | 66.4% | 35% | 90.6% | 56.4% | 66.6% | 82.7% | 94.8% | 56.1% | 90.7% | 78.7% | 64.5% | 77.4% | 83.6% | 87% | 79.3% | 76.2%
11 | CCCCNC(=O)NS(=O)(=O)c1ccc(N2N=C(c3ccc(C)cc3C)CC2c2ccc(OC)cc2)cc1 (stereo not given) | 65.4% | 86.7% | 90.6% | 92% | 48.3% | 75.1% | 54.4% | 38.4% | 61.3% | 93.5% | 92.4% | 58.9% | 108% | 85.4% | 82.6% | 84.8% | 41.6% | 69.7% | 72.5% | 42.7%
12 | COc1cc(C2C=C(C)N=C3SC=C(C)N32)cc(OC)c1OC (stereo not given) | -27.7% (active) | 2.75% (active) | 13.6% | -62.1% (active) | -39% (active) | -32.4% (active) | -87.1% (active) | -19.2% (active) | -69% (active) | -75.9% (active) | -26.7% (active) | 2.16% (active) | -54% (active) | -23.5% (active) | -89.7% (active) | -16.9% (active) | -1.7% (active) | -40.4% (active) | -38.9% (active) | -52.5% (active)
13 | CCCCCCCCCCCCCCCCC(Br)C(=O)O (stereo not given) | 110% | 95.5% | 115% | 92.4% | 108% | 120% | 80.4% | 103% | 111% | 119% | 116% | 86.1% | 98.3% | 115% | 105% | 112% | 93.8% | 86.4% | 110% | 101%
14 | CCCCCCCCCCn1cc[n+](C)c1 | 28.8% | 30.4% | 57.1% | 38.2% | 23.6% | 51.9% | -19.9% (active) | 32.6% | 47.8% | 8.8% (active) | 75.4% | 64.2% | 8.94% (active) | 41.5% | -20.8% (active) | 58.7% | 9.99% (active) | 30.5% | -12.4% (active) | 24.6%
15 | COc1ccc(-c2cn[nH]c2-c2cc(OC)c3c(c2)OCCO3)cc1 | 25.6% | 57.1% | 50.7% | 24% | 4.65% (active) | 46.6% | -22.8% (active) | 30% | 33% | -59.5% (active) | 9.03% (active) | 9.59% (active) | 97.9% | 17.1% | -14% (active) | 25.1% | 28.7% | -34.3% (active) | 75% | 10.6%
